# According to PubChem BioAssay (NCATS):
# “And” between values parts separate entries of the source, which are not always exact repeats. Equal values may be shown once. Inconclusive results are not listed. A number with no mark means an inactive call. The source made the active and inactive calls. Calls follow the shape of the dose curve; as a rule, active = well fitted activation curve with a large enough effect; inconclusive = small, poorly fitted or top-dose-only effect; inactive = no such curve, though single readings can be large or run the other way.
# Target: Cellular tumor antigen p53 (Homo sapiens) (UniProt P04637)
# Assay: Primary qHTS for small molecule compounds that upregulate eGFP-tagged delta133p53alpha (in N-terminal) cells. (AID 2060322); also: nearly all actives have a fitted effect of over 75% in size;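 as to activation: cells pre-induced with doxycycline then dosed without doxycycline; series mostly up to about 56 µM; 0% = DMSO vehicle and 100% = reference activator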
# Conditions: NCI-H358 eGFP-delta133p53alpha fluorescence, 24 h; activation: stronger effect = higher value
# In short: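 NCI-H358 cells pre-induced 24 h with 10 ng/ml doxycycline for eGFP-delta133p53alpha, plated dox-free and exposed 24 h at 37C to titrated compounds. Fixed, Hoechst-stained; gated GFP peak intensity by laser scanning cytometry, normalized to DMSO (0%) and 57.5 uM 5-azacytidine (100%).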
# Potency is read from the fitted curve at half-maximal effect.
# Cellular tumor antigen p53 (Homo sapiens), sequence (P04637 whole entry, looked up): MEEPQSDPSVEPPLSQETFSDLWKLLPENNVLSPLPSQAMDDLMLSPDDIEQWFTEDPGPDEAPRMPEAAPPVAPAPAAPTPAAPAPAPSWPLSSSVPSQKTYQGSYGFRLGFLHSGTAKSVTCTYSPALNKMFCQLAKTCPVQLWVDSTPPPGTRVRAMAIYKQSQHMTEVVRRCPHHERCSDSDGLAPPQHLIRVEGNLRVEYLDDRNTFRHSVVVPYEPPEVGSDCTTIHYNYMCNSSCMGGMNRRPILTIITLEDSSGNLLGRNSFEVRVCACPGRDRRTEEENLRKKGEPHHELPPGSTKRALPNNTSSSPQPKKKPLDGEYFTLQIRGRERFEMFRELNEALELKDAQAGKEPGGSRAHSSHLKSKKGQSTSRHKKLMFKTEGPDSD
Structure (SMILES),activation,Potency
CC(=O)O[C@H]1[C@H](O[C@H]2[C@@H]3C=CO[C@@H](O[C@@H]4O[C@H](CO)[C@@H](O)[C@H](O)[C@H]4O)[C@@H]3[C@@]3(CO)O[C@@H]23)O[C@@H](C)[C@H](OC(=O)/C=C/c2ccccc2)[C@H]1OC(=O)/C=C/c1ccccc1,-7.63%,
CC(=O)O[C@@H]1[C@H](O)[C@@H](O[C@@H]2O[C@@H](C)[C@H](O[C@@H]3OC[C@@H](O)[C@H](O[C@@H]4OC[C@@H](O)[C@H](O)[C@H]4O)[C@H]3O)[C@@H](O[C@@H]3O[C@H](CO)[C@@H](O)[C@H](O)[C@H]3O)[C@H]2O)[C@H](OC(=O)[C@]23CCC(C)(C)C[C@H]2C2=CCC4[C@@]5(C)CC[C@H](O[C@@H]6O[C@H](C(=O)O)[C@@H](O)[C@H](O[C@@H]7OC[C@@H](O)[C@H](O)[C@H]7O)[C@H]6O[C@@H]6O[C@H](CO)[C@H](O)[C@H](O)[C@H]6O)[C@@](C)(C=O)C5CC[C@@]4(C)[C@]2(C)CC3)O[C@@H]1C (some centres not stated),-9.16%,
Cc1ccc(N2CCN(S(=O)(=O)N3CCCCC3)CC2)c(C)c1,17.9%,
N#C[C@@H]1CCCN1C(=O)CNC12CC3CC(CC(O)(C3)C1)C2,15%,
CC(O)/C=C/C1(O)C(C)C(O)C(O[C@@H]2O[C@H](CO)[C@@H](O)[C@H](O)[C@H]2O)CC1(C)C (some centres not stated),-14.3%,
CC(=O)O[C@H]1[C@H](OC(=O)C(C)C)[C@]2(C)OC3(CC[C@]2(C)[C@H]2CCC[C@]4(CO4)[C@]12C)COC(=O)C3 (some centres not stated),1.53%,
C[C@@H]1O[C@@H](OC2C(O[C@H]3[C@H](O[C@H]4CC[C@@]5(C)C(CC[C@]6(C)C5CC=C5C7CC(C)(C)CC(O)[C@]7(C)CC[C@]56C)C4(C)C)O[C@H](C(=O)O)[C@@H](O)[C@@H]3O)OC(CO)C(O)C2O)[C@H](O)[C@H](O)[C@H]1O (some centres not stated),-6.11%,
C=C1C(=O)O[C@H](CCC)[C@H]1C(=O)O,-1.67%,
CC/C=C(\C(=O)N[C@@H]1C(=O)N2C(C(=O)OCOC(=O)C(C)(C)C)=C(COC(N)=O)CS[C@H]12)c1csc(N)n1,2.82% and -18.4%,
CC(O)(CC(=O)O)CC(=O)OCc1ccc(O[C@@H]2O[C@H](CO)[C@@H](O)[C@H](O)[C@H]2O)cc1 (some centres not stated),-13.7%,
CC(C)(C)OC(=O)N1CCC(OCc2nc(-c3ccncc3)no2)CC1,-3.34%,
CC(C)=CCC[C@](C)(O[C@@H]1O[C@H](CO[C@@H]2OC[C@@H](O)[C@H](O)[C@H]2O)[C@@H](O)[C@H](O)[C@H]1O)[C@H]1CC[C@]2(C)[C@@H]1[C@H](O)C[C@@H]1[C@@]3(C)CC[C@H](O[C@@H]4O[C@H](CO)[C@@H](O)[C@H](O)[C@H]4O)C(C)(C)[C@@H]3CC[C@]12C,6.33%,
CC(C)=C1C[C@@]2(C)C(=CC1=O)CC[C@@H](OC(=O)/C(C)=C/CO)[C@@H]2C,5.34%,
C=C1CCC2C(OC(=O)C2(O)COC(C)=O)C2C(=C)C(O)CC12 (configuration not stated),-3.82%,
Cc1cccc(-c2[nH]ncc2-c2ccnc3ccccc23)n1,8.93%,
CC1(C)CC[C@]2(C(=O)O[C@@H]3O[C@H](CO)[C@@H](O)[C@H](O)[C@H]3O)CC[C@]3(C)C(=CCC4[C@@]5(C)CC[C@H](O[C@@H]6O[C@H](C(=O)O)[C@@H](O)[C@H](O)[C@H]6O)C(C)(C)C5CC[C@]43C)C2C1 (some centres not stated),-0.893%,

Structure (SMILES),activation,Potency
FC(F)(F)c1cc(-c2ncn(/C=C\c3nnco3)n2)cc(C(F)(F)F)c1,7.67%,
C=C1[C@H](OC(C)=O)[C@H]2[C@@H](OC(C)=O)[C@](C)(OC(C)=O)C[C@]2(OC(C)=O)C(=O)[C@H](C)/C=C/C(C)(C)C(=O)[C@H](OC(=O)C(C)CC)[C@H]1OC(C)=O (some centres not stated),-14.5%,
C=C(C)[C@@H]1CC[C@]2(CO)CC[C@]3(C)[C@H](CC[C@@H]4[C@@]5(C)CC[C@H](O)C(C)(C)[C@@H]5CC[C@]43C)[C@@H]12,,10.4 µM (active)
CC1=CC(=O)CC(C)(CO[C@@H]2O[C@H](CO)[C@@H](O)[C@H](O)[C@H]2O)C1(O)/C=C/C(C)=C/C(=O)O (some centres not stated),0.893%,
C=C(C(=O)O)[C@@H]1CC[C@H](C)[C@@H]2CC(=O)C(C)=C2C1,-8.04%,
CCOc1nc2cccc(C(=O)O)c2n1Cc1ccc(-c2ccccc2-c2nn[nH]n2)cc1,-1.69% and 19.6%,
C=C[C@@]1(C)CCC2=C([C@H]1OC(C)=O)[C@H](OC(C)=O)CC1[C@](C)(C(=O)OC)CC[C@H](OC(C)=O)[C@]21C (some centres not stated),15.2%,
CC(C)(C)c1ccc(C(=O)Nc2cn3cc(-n4ccnc4)ccc3n2)cc1,1.79%,
COc1ccc(CCc2nc3cc(-c4c(C)noc4C)ccc3n2CC(C)N2CCOCC2)cc1Cl (configuration not stated),3.67%,
CC(C)C1(O[C@@H]2O[C@H](CO)[C@@H](O)[C@H](O)[C@H]2O)CC=C(CO)CC1 (some centres not stated),17.9%,
CC1=C(C(=O)OC2OC(COC3OC(CO)C(O)C(O)C3O)C(O)C(O)C2O)C(C)(C)CCC1 (configuration not stated),-14.5%,
Cc1cccc(N2CCN(C(=O)c3cc(S(=O)(=O)N(C)C)ccc3N3CCCC3)CC2)c1C,-4.33%,
CCCCCOC(=O)Nc1nc(=O)n(C2O[C@H](C)[C@@H](O)[C@H]2O)cc1F (some centres not stated),-11.7%,
COc1ccc(CCC(=O)O)c(O[C@@H]2O[C@H](CO)[C@@H](O)[C@H](O)[C@H]2O)c1,-13.7%,
C/C=C(/C)C(=O)O[C@@H]1C[C@@H](OC(=O)CC(C)C)C2(C)C3C(=O)C=C(C)C2C3C1(C)C (some centres not stated),-29%,
CCC(C)C1NC(=O)C(Cc2ccccc2)NC(=O)C(CCCCCC(=O)C(O)CO)NC(=O)C2CCCCN2C1=O (configuration not stated),-9.92%,
